# Laboratory results as given in PubChem BioAssay (NCI).
# Values joined by “and” are separate entries in the source; they are usually repeats but may differ in a detail not shown here. Identical values can stand only once. The panel holds about 79,000 compounds, 15% with a hit somewhere; the sample as a whole holds those more often. More than one record can exist for a structure, and the calls need not agree. Active and inactive are the calls of the source. No stated cut-off is given here; in the data, active means growth inhibition above about 70%; inactive means the rest.
# How the values were obtained:
# [1] = NCI Yeast Anticancer Drug Screen. Data for the rad50 strain (AID 155);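 further: 0% = growth of vehicle-only cultures of the same strain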; details: S. cerevisiae rad50 strain growth inhibition, stronger effect = higher value
# Procedure, shortened: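 Cells are treated with compound, grown, and their growth is then scored against vehicle-only cultures of the same repair-deficient yeast strain.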
# [2] = NCI Yeast Anticancer Drug Screen. Data for the mec2-1 strain (AID 157); details: S. cerevisiae mec2-1 strain, stronger effect = higher value
# Procedure, shortened: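 Mutant yeast (mec2-1) grown with compound; growth inhibition relative to vehicle control reported.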
# [3] = NCI Yeast Anticancer Drug Screen. Data for the sgs1 mgt1 strain (AID 161);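 further: 0% = growth of cultures given vehicle only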; details: S. cerevisiae sgs1 mgt1 strain, stronger effect = higher value
# Procedure, shortened: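 This yeast growth screen uses a strain with defined DNA-repair lesions; compound-treated growth is compared with vehicle-treated growth.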
# [4] = NCI Yeast Anticancer Drug Screen. Data for the cln2 rad14 strain (AID 165);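 further: 0% = growth equal to vehicle treated cultures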; details: S. cerevisiae cln2 rad14 strain, stronger effect = higher value
# Procedure, shortened: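 Readout is yeast growth inhibition versus vehicle-treated controls, using a strain with cln2 and rad14 alterations exposed to compound.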
# [5] = NCI Yeast Anticancer Drug Screen. Data for the bub3 strain (AID 167); details: S. cerevisiae bub3 mutant strain, stronger effect = higher value
# Procedure, shortened: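 Part of a panel of yeast mutants defective in DNA damage repair or cell cycle regulation. Each strain is grown with compound, and inhibition is calculated relative to solvent-treated cultures.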
# [6] = NCI Yeast Anticancer Drug Screen. Data for the mlh1 rad18 strain (AID 175); details: S. cerevisiae mlh1 rad18 strain growth inhibition, stronger effect = higher value
# Procedure, shortened: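 Genetically defined yeast (DNA repair-deficient) exposed to compounds; growth inhibition determined relative to vehicle.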
# [7] = at 5.0 µM (retest, dose inferred, filed as 0.5)
# [8] = at 50.0 µM (retest, dose inferred, filed as 5.0)
SMILES,"growth inhibition [1, 7]","growth inhibition [1, 8]",growth inhibition ([1]; at 50.0 µM),"growth inhibition [2, 7]","growth inhibition [2, 8]",growth inhibition ([2]; at 50.0 µM),"growth inhibition [3, 7]","growth inhibition [3, 8]",growth inhibition ([3]; at 50.0 µM),"growth inhibition [4, 7]","growth inhibition [4, 8]",growth inhibition ([4]; at 50.0 µM),"growth inhibition [5, 7]","growth inhibition [5, 8]",growth inhibition ([5]; at 50.0 µM),"growth inhibition [6, 7]","growth inhibition [6, 8]",growth inhibition ([6]; at 50.0 µM)
Nc1ccc([N+](=O)[O-])c(S(=O)(=O)O)c1,-160% (inactive),-143% (inactive),60.8% (inactive) and -0.9% (inactive),-46% (inactive),-47% (inactive),28.6% (inactive) and -3.55% (inactive),-60% (inactive),-54% (inactive),46% (inactive) and 3.45% (inactive),-56% (inactive),-53% (inactive),40.2% (inactive) and -6.5% (inactive),-71% (inactive),-57% (inactive),78.8% (active) and -31.6% (inactive),-139% (inactive),-104% (inactive),64.6% (inactive) and 6.45% (inactive)
O=c1cc[nH]c2ccccc12,34% (inactive),81% (active),13.5% (inactive) and 0% (inactive),24% (inactive),63% (inactive),1.25% (inactive) and -3.85% (inactive),16% (inactive),64% (inactive),-6.85% (inactive) and 7.5% (inactive),6% (inactive),48% (inactive),7.35% (inactive) and -24.1% (inactive),71% (active),98% (active),-1.2% (inactive) and -1.85% (inactive),50% (inactive),88% (active),0.7% (inactive) and 0.35% (inactive)
N#Cc1c(/N=C/c2ccccc2Cl)sc2c1CCC2,18% (inactive),-14% (inactive),20.1% (inactive),-14% (inactive),-4% (inactive),-0.55% (inactive),-1% (inactive),10% (inactive),12.1% (inactive),26% (inactive),11% (inactive),4.2% (inactive),0% (inactive),-10% (inactive),23.9% (inactive),-1% (inactive),-20% (inactive),13.2% (inactive)
CS(=O)(=O)OC1CC(n2ccc(=O)[nH]c2=O)OC1COC(c1ccccc1)(c1ccccc1)c1ccccc1 (configuration not stated),-14% (inactive),95% (active),14.9% (inactive) and 97% (active),-4% (inactive),95% (active),-4.6% (inactive) and 97% (active),-17% (inactive),54% (inactive),11.3% (inactive) and 50.5% (inactive),0% (inactive),92% (active),2.9% (inactive) and 96.3% (active),-3% (inactive),86% (active),7.25% (inactive) and 97.8% (active),0% (inactive),97% (active),5.6% (inactive) and 97% (active)
CC(=O)Oc1ccc2c(c1)Oc1cc(OC(C)=O)ccc1C21OC(=O)c2ccccc21,5% (inactive),5% (inactive),16.8% (inactive) and 98.2% (active),-3% (inactive),53% (inactive),19.5% (inactive) and 99.5% (active),3% (inactive),36% (inactive),30.9% (inactive) and 96.8% (active),3% (inactive),54% (inactive),14.2% (inactive) and -25.1% (inactive),-1% (inactive),27% (inactive),18.6% (inactive) and 99.5% (active),14% (inactive),24% (inactive),24.8% (inactive) and 98.7% (active)
O=C(O)c1ccc2c(c1)Cc1cc([N+](=O)[O-])ccc1-2,-3% (inactive),88% (active),70.1% (active),-7% (inactive),72% (active),13.4% (inactive),7% (inactive),85% (active),64% (inactive),-92% (inactive),83% (active),34.6% (inactive),-10% (inactive),0% (inactive),14% (inactive),4% (inactive),82% (active),73% (active)
Oc1ccc(Cc2ccccc2)cc1,1% (inactive),14% (inactive),63.6% (inactive),-3% (inactive),14% (inactive),34% (inactive),-4% (inactive),15% (inactive),23.8% (inactive),-5% (inactive),-12% (inactive),-18.6% (inactive),-2% (inactive),6% (inactive),42.2% (inactive),2% (inactive),11% (inactive),72.2% (active)
O=C1OC(c2cccnc2)OC(c2ccccc2)=C1C(=O)c1ccccc1 (configuration not stated),5% (inactive),99% (active),99.4% (active),23% (inactive),99% (active),99.5% (active),4% (inactive),98% (active),99.5% (active),12% (inactive),99% (active),98.7% (active),-4% (inactive),99% (active),98.8% (active),33% (inactive),99% (active),99.2% (active)
O=C(CCl)Nc1ccc(C(=O)N/N=C/c2ccc(Cl)cc2)cc1,57% (inactive),90% (active),-8.7% (inactive),26% (inactive),65% (inactive),-32.9% (inactive),42% (inactive),70% (active),-21.8% (inactive),23% (inactive),57% (inactive),7.05% (inactive),45% (inactive),82% (active),-14.4% (inactive),41% (inactive),80% (active),-27.7% (inactive)
Nc1cc2ccccc2c2c1ccc1ccccc12,-159% (inactive) and 6% (inactive),4% (inactive) and 95% (active),96.5% (active) and 89.7% (active),-48% (inactive) and 1% (inactive),8% (inactive) and 97% (active),96.9% (active) and 94.2% (active),-66% (inactive) and 14% (inactive),-18% (inactive) and 64% (inactive),97.8% (active) and 92.5% (active),-56% (inactive) and -2% (inactive),24% (inactive) and 95% (active),95.3% (active) and 90.5% (active),-64% (inactive) and -4% (inactive),-2% (inactive) and 96% (active),97.6% (active) and 91.4% (active),-125% (inactive) and 3% (inactive),-40% (inactive) and 96% (active),96.4% (active) and 90.7% (active)
CNC(=O)N(C)CN(C)C(=O)NC,0% (inactive),9% (inactive),17.1% (inactive) and 17.2% (inactive),-1% (inactive),2% (inactive),-11.9% (inactive) and 17.7% (inactive),-3% (inactive),7% (inactive),4% (inactive) and 19.8% (inactive),-4% (inactive),-9% (inactive),26.8% (inactive) and 18.6% (inactive),-5% (inactive),-8% (inactive),2.8% (inactive) and -19.9% (inactive),-5% (inactive),7% (inactive),3.75% (inactive) and 40.1% (inactive)
OC(C/C=C/c1ccccc1)(c1ccccc1)c1ccccc1,3% (inactive),39% (inactive),97% (active) and 97.5% (active),-1% (inactive),48% (inactive),98.7% (active),7% (inactive),52% (inactive),98.1% (active) and 98.2% (active),7% (inactive),55% (inactive),96.9% (active) and 98.2% (active),29% (inactive),83% (active),96.8% (active) and 97.7% (active),-2% (inactive),61% (inactive),97.4% (active) and 98.2% (active)
COc1cc(/C=C/C(=O)NCCCCN=[N+]=[N-])ccc1OCc1ccccc1,-1% (inactive),-13% (inactive),89.8% (active),1% (inactive),-11% (inactive),82.2% (active),-7% (inactive),1% (inactive),27.4% (inactive),-9% (inactive),-13% (inactive),-3.15% (inactive),-6% (inactive),-8% (inactive),10.1% (inactive),-3% (inactive),-11% (inactive),39.9% (inactive)
CCCCCCCCCCCCOS(=O)(=O)O,-6% (inactive),29% (inactive),-13.1% (inactive) and 99% (active) and 25.1% (inactive),-12% (inactive),2% (inactive),-36.6% (inactive) and 98.2% (active) and 32.4% (inactive),-5% (inactive),28% (inactive),6.3% (inactive) and 97% (active) and 36.8% (inactive),0% (inactive),36% (inactive),1% (inactive) and 98.4% (active) and 7.2% (inactive),-17% (inactive),-20% (inactive),-29.6% (inactive) and 97% (active) and 23.4% (inactive),-17% (inactive),29% (inactive),-2.05% (inactive) and 98.2% (active) and 55.9% (inactive)
